In PubChem BioAssay (Tox21):
Records with an inconclusive call do not appear. The source made the active and inactive calls. Unless noted, calls come from the whole dose curve.

Key:
[1] = Nuclear factor erythroid 2-related factor 2/antioxidant responsive element (Nrf2/ARE) small molecule agonists: qHTS cell viability counter screen in human keratinocytes (AID 1919968; active = well fitted curve in the direction sought with a large enough effect in the repeat runs; an effect the other way counts as inactive or inconclusive; note: nearly all actives have a fitted effect of over 55% in size)
Outline: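 Measured as CellTiter-Fluor fluorescence, this readout tracks cytotoxicity in the same wells as the ARE-luciferase screen. HaCaT reporter cells (1,500/well) received compounds after a 5 h pre-incubation and were exposed for 23 h.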

[2] = Nuclear factor erythroid 2-related factor 2/antioxidant responsive element (Nrf2/ARE) small molecule agonists: luciferase reporter gene qHTS assay in human keratinocytes (AID 1919969); note: nearly all actives have a fitted effect of over 35% in size
[3] = biological target: KiSS-1 receptor (Homo sapiens) (UniProt Q969F8); experiment: Human kisspeptin (KISS1R) small molecule agonists, calcium flux assay in KISS1R-HEK293 cells (AID 1920064; active = well fitted curve in the direction sought with a large enough effect in the repeat runs; an effect the other way counts as inactive or inconclusive)
Sequence of KiSS-1 receptor (Homo sapiens) (Q969F8 whole entry, looked up): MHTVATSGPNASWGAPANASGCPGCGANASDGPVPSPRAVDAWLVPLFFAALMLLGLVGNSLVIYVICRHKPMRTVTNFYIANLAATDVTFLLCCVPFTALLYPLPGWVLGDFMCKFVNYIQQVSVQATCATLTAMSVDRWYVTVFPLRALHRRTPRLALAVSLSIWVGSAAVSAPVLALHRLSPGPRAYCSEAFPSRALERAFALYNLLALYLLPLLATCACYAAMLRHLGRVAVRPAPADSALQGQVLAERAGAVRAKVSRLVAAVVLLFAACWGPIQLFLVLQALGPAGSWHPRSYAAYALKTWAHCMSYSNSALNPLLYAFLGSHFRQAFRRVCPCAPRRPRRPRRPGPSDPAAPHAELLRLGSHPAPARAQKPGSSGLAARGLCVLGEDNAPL
Outline: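 Measures KISS1R agonism through calcium-sensitive dye fluorescence in stably transfected HEK293 cells, read for 3 min after pin-tool compound delivery; 15-point titrations in triplicate.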

[4] = G protein-coupled receptor (GPCR) small molecule agonists, calcium flux assay: HEK293 wild type cell line counter screen (AID 1920065)
Outline: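 Readout: fluorescence at 480 nm excitation/540 nm emission, sampled at 1 s intervals for 3 min. Cells had been cultured 18 h, then dye-loaded 1 h at 37 C before compound or ATP addition.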

[5] = p53 small molecule agonists, cell-based qHTS assay with human liver microsomes (AID 1963577);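 note: p53 response element beta-lactamase reporter cells with liver microsomes plus NADPH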
Outline: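 Steps: plate p53RE-bla cells, incubate 5 h at 37 C; add compound in DMSO; add microsomes (0.5 mg/mL final) and NADPH (0.5 mg/mL final); incubate 16 h at 37 C; add LiveBLAzer, 2 h RT; read fluorescence.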

[6] = p53 small molecule agonists, cell-based qHTS assay with rat liver microsomes (AID 1963578)
Outline: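 Metabolic activation is supplied by rat liver microsomes with NADPH (each 0.5 mg/mL final). p53RE-bla cells incubate with compound 16 h at 37 C; reporter activity is measured by LiveBLAzer fluorescence.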

[7] = p53 small molecule agonists, cell-based qHTS assay with human liver microsomes: qHTS cell viability counter screen (AID 1963579); note: nearly all actives have a fitted effect of over 45% in size
Outline: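 After the 460/530 nm beta-lactamase read, CellTiter-Glo was added to the same wells and luminescence measured after 30 min at room temperature, giving viability of p53RE-bla cells treated 16 h with compounds plus microsomes and NADPH.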

[8] = p53 small molecule agonists, cell-based qHTS assay with rat liver microsomes: qHTS cell viability counter screen (AID 1963580); note: nearly all actives have a fitted effect of over 45% in size
Outline: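 Intracellular ATP, by CellTiter-Glo luminescence, defines viability. HCT-116 p53RE-bla cells, 4,000 per well, were compound-treated in the presence of rat liver microsomes and NADPH for 16 h at 37 C.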

[9] = p53 small molecule agonists, cell-based qHTS assay: qHTS cell viability counter screen (AID 1963581); note: nearly all actives have a fitted effect of over 45% in size
Outline: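 In the same plates used for the p53 bla reporter, HCT-116 cells given compounds for 16 h at 37 C received CellTiter-Glo; luminescence was recorded 30 min later at room temperature.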

[10] = p53 small molecule agonists, cell-based qHTS assay (AID 1963582; active = well fitted activation curve with a large enough effect in the signal ratio in the repeat runs, not every such curve was filed as active; the % refers to the signal ratio)
Outline: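 Compounds are pin-transferred in DMSO onto p53RE-bla cells and incubated 16 h at 37 C. The B/G FRET beta-lactamase substrate is then applied for 2 h at RT and fluorescence recorded.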

[11] = biological target: 5-hydroxytryptamine receptor 2A (Homo sapiens) (UniProt P28223); experiment: 5-hydroxytryptamine receptor 2A (HTR2A) small molecule antagonists, cell-based qHTS assay (AID 1963586); note: nearly all actives have a fitted effect of over 45% in size
Sequence of 5-hydroxytryptamine receptor 2A (Homo sapiens) (P28223 whole entry, looked up): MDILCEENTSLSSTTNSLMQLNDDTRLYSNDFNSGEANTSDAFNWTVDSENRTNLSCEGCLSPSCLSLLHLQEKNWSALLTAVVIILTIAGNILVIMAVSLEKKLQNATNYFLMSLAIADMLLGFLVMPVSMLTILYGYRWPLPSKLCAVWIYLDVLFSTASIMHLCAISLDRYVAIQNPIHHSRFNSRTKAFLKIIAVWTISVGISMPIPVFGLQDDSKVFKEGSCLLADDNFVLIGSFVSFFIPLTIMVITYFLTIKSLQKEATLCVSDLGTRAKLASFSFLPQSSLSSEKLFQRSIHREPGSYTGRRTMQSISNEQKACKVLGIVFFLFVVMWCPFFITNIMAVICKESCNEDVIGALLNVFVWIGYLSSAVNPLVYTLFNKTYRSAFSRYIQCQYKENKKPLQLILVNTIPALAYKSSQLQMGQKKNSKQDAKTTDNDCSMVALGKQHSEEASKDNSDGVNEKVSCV
Outline: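 Antagonist-mode intracellular calcium assay: DOI (4 nM) added after 5 min compound pre-incubation at room temperature to dye-loaded HTR2A-CHO cells. Fluorescence followed for 3 min, sampled every second.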

[12] = biological target: 5-hydroxytryptamine receptor 2A (Homo sapiens) (UniProt P28223); experiment: 5-hydroxytryptamine receptor 2A (HTR2A) small molecule agonists, cell-based qHTS assay (AID 1963587); note: nearly all actives have a fitted effect of over 30% in size
Outline: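 Kinetic calcium-flux fluorescence (2 min, 1 sec intervals) after compound addition in agonist mode. HTR2A-CHO cells were cultured 18 h, then dye-loaded 1 h at 37 C.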

[13] = biological target: Muscarinic acetylcholine receptor M1 (Homo sapiens) (UniProt P11229); experiment: Cholinergic receptor muscarinic 1 (CHRM1) small molecule antagonists, cell-based qHTS assay (AID 1963588); note: nearly all actives have a fitted effect of over 40% in size
Sequence of Muscarinic acetylcholine receptor M1 (Homo sapiens) (P11229 whole entry, looked up): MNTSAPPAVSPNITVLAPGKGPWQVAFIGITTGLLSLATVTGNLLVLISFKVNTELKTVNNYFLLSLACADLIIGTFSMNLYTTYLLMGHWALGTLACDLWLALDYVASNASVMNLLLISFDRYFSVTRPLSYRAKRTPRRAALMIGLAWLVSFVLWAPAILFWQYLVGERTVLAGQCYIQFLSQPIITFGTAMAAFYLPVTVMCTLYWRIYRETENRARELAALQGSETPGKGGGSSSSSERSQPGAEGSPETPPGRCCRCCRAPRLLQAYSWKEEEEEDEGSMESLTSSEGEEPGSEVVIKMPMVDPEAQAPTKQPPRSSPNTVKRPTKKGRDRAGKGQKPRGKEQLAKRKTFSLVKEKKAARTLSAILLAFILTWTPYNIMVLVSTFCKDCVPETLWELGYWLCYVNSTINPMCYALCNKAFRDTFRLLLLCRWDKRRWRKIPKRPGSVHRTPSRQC
Outline: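 CHRM1-CHO calcium-flux assay, antagonist mode. Cells were seeded 18 h, dye-loaded 1 h at 37 C and given compound for 5 min at RT, then acetylcholine was added at 50nM. FDSS fluorescence was read 3 min; 15 concentrations, three runs.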

[14] = biological target: Muscarinic acetylcholine receptor M1 (Homo sapiens) (UniProt P11229); experiment: Cholinergic receptor muscarinic 1 (CHRM1) small molecule agonists, cell-based qHTS assay (AID 1963589); note: nearly all actives have a fitted effect of over 35% in size
Outline: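 Each compound was tested at 15 concentrations across three independent runs on dye-loaded CHO cells stably expressing human CHRM1, reading intracellular calcium fluorescence kinetically at 1 sec intervals.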

[15] = cAMP Responsive Elements (CRE) small molecule antagonists, cell-based qHTS assay (AID 1963591; active = well fitted inhibition curve with a large enough effect in the signal ratio in the repeat runs, not every such curve was filed as active; the % refers to the signal ratio)
Outline: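 Inhibition of NKH477-driven (0.25 uM final) CRE-beta-lactamase signal in HEK293T cells, 3 h compound exposure at 37 °C, detected by FRET substrate fluorescence.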

[16] = biological target: Beta-2 adrenergic receptor (Homo sapiens) (UniProt P07550); experiment: Adrenergic beta2 receptor (ADRB2) small molecule antagonists, cell-based qHTS assay (AID 1963592); note: series mostly up to about 92 µM; nearly all actives have a fitted effect of over 50% in size
Sequence of Beta-2 adrenergic receptor (Homo sapiens) (P07550 whole entry, looked up): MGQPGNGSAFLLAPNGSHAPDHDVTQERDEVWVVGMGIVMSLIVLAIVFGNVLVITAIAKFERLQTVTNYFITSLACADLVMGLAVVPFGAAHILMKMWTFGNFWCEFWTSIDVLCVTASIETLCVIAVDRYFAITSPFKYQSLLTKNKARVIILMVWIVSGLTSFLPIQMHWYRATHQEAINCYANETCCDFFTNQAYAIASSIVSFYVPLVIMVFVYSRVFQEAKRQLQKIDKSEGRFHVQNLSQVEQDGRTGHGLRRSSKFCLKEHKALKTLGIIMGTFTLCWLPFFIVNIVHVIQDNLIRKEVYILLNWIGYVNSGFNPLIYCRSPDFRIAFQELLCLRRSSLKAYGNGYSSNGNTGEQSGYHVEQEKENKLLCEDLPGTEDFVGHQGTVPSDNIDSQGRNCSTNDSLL
Outline: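 Cells (CHO, stable ADRB2 overexpression) incubated 18-20hr at 37C; compounds added from DMSO; agonist mix (1nM isoproterenol, 100uM IBMX, 25uM Ro-20-1724) added; 0.5hr RT; d2-cAMP and anti-cAMP-cryptate added; 1hr RT; 665/615 nm read.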

[17] = biological target: D(2) dopamine receptor (Homo sapiens) (UniProt P14416); experiment: Dopamine D2 receptor (DRD2) small molecule agonists, cell-based qHTS assay (AID 1963594); note: nearly all actives have a fitted effect of over 35% in size
Sequence of D(2) dopamine receptor (Homo sapiens) (P14416 whole entry, looked up): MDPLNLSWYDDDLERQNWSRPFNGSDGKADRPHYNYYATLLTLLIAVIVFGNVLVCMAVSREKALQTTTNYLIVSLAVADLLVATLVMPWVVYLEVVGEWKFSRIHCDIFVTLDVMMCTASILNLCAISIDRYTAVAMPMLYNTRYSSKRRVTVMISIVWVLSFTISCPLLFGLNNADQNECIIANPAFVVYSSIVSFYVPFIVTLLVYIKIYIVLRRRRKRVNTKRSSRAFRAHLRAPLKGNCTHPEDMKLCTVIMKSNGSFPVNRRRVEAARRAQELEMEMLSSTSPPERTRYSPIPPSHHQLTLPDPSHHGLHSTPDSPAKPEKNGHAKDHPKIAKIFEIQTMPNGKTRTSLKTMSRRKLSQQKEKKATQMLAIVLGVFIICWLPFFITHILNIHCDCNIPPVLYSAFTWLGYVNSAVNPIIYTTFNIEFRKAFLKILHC
Outline: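 cAMP accumulation in DRD2-HEK293 cells measured by HTRF after 1 h detection; compounds added 10 min before NKH477 (200nM […]) forskolin-analogue stimulation, 30 min at room temperature, with Ro20-1724 present at 0.1 mM final.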

[18] = biological target: D(2) dopamine receptor (Homo sapiens) (UniProt P14416); experiment: Dopamine D2 receptor (DRD2) small molecule antagonists, cell-based qHTS assay (AID 1963595; active = well fitted inhibition curve with a large enough effect in the signal ratio in the repeat runs, with a control signal flat; the % refers to the signal ratio)
Outline: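 HTRF cAMP read-out at 665 and 620 nm emission (340 nm excitation). Antagonist mode: compounds were tested against 12 nM quinpirole in DRD2-HEK293 cells, with 200 nM NKH477 raising cAMP and 0.1 mM Ro20-1724 blocking its breakdown.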

[19] = biological target: Beta-2 adrenergic receptor (Homo sapiens) (UniProt P07550); experiment: Adrenergic beta2 receptor (ADRB2) small molecule agonists, cell-based qHTS assay (AID 1963593);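 note: CHO cells stably overexpressing human ADRB2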
Outline: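 CHO cells stably over-expressing ADRB2 were plated overnight at 37C, then dosed with compounds plus a stimulation mix containing 100uM IBMX and 25uM Ro-20-1724 for 0.5hr at room temperature. cAMP was measured by HTRF competition, 1hr.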

[20] = cAMP Responsive Elements (CRE) small molecule agonists, cell-based qHTS assay (AID 1963590)
Outline: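 Cell line: CRE-bla HEK 293T; medium DMEM/10% dialyzed FBS/0.1 mM NEAA/1 mM pyruvate/25 mM HEPES; 3 h compound exposure; beta-lactamase FRET readout after 2 h substrate loading at RT.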

Measured: Potency

Cc1ccccc1O
not listed: [19] | [20]
inactive: all other assays above

CCCCCCCCOC(=O)c1ccc(C(=O)OCCCCCCCC)c(C(=O)OCCCCCCCC)c1
not listed: [10] | [20]
inactive: all other assays above

OCC(Br)CBr (stereo unspecified)
not listed: [10] | [13] | [19]
inactive: all other assays above

CCCCN(CCCC)N=O
not listed: [8] | [15]
inactive: all other assays above

CN(C)N
not listed: [19]
inactive: all other assays above

COC(=O)NS(=O)(=O)c1ccc(N)cc1
not listed: [8] | [13]
inactive: all other assays above

CC[N+]1(CC)CCC(OC(=O)C(O)(c2ccccc2)c2ccccc2)C1 (stereo unspecified)
not listed: [13] | [14]
inactive: all other assays above
